The assay addresses Polyadenylate-binding protein 1 (Homo sapiens) (UniProt P11940). Put plainly: blockers of PABP interaction with poly(A) – biochemical, fluorescence polarization, uHTS, primary screen (AID 2014).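 Also: calls also rest on retests at 20 µM and on dose response follow-up.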 The note with it: PABP-poly(A) RNA binding, stronger effect = higher value. On the technique in general: In fluorescence polarisation assays a small probe gives low polarisation when free and higher when bound to something large.

Several values for one entry are separate records, joined by “and”; a condition that tells them apart may be missing. Identical values can stand only once. The campaign covered roughly 290,000 compounds. About 3,000 (1%) were called active. This is one part of a sample in which actives are shown more often than they occur. No rule for the calls is given here.

Chain of Polyadenylate-binding protein 1 (Homo sapiens) (P11940 whole entry, looked up): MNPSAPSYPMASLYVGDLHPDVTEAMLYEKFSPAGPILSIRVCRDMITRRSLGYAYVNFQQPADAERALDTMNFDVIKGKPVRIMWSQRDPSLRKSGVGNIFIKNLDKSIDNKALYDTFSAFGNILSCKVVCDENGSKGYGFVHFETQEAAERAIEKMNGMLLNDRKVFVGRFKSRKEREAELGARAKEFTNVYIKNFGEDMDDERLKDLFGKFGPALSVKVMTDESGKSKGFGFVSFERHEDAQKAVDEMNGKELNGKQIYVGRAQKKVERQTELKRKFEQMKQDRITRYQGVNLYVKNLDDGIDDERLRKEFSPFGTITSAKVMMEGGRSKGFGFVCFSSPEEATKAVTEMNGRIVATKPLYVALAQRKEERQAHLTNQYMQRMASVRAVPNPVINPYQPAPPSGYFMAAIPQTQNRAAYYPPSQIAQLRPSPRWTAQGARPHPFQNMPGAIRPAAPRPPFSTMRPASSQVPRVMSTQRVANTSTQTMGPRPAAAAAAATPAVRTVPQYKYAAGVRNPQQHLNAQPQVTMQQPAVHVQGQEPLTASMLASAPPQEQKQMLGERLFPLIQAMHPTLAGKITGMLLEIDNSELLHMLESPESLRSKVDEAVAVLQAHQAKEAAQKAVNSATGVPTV

Usually inhibition stands for the change of the read-out against control, counted positive when it falls. As for `O=C(OCc1ccc(-c2ccccc2)cc1)c1cccc(O)c1`, the inhibition (at 35 µM) is 10.5% (inactive).

As for `O=C(CCN1C(=O)[C@H]2CC=CC[C@H]2C1=O)NCc1nc(-c2ccccc2)no1`, the inhibition (at 35 µM) is 15.4% (inactive).

Regarding `COC(=O)CCCC1=CC2=CC(=O)C(C)(OC(=O)c3cccs3)C(=O)C2=CN1CC(C)C` (stereo not drawn), the inhibition was 36.8% (active) (at 35 µM) and 67.3% (confirmation repeats, at 20 µM).

Consider `COc1ccc(CCN(C)C(=O)C2CCCN(Cc3ccc(OC)c(OC)c3)C2)cc1OC` (stereo not drawn), for which, under “at 35 µM”, the inhibition is 11.9% (inactive) and 7% (inactive).

As for `CC(C)(C)OC(=O)NC(Cc1ccccc1)C(=O)NC(CSC1CCCCO1)C(=O)NN` (stereo not drawn), the inhibition (at 35 µM) was 1.1% (inactive).

As for `CCOc1ccccc1/C=c1\sc2nc(-c3ccco3)nn2c1=O`, the inhibition (at 35 µM) was 53% (active).

On to `CCn1c(=S)sc2c(=O)n(CC(=O)Nc3ccc(OC)cc3)c(C)nc21`, for which the inhibition (at 35 µM) is -6.5% (inactive).

With `CCN(CC)c1ccc(/C=N/NC(=O)c2cnccn2)c(O)c1`, the inhibition (at 35 µM) was -7.1% (inactive).

For `O=C(NC(=S)Nc1ncccn1)c1ccccc1Br`, the inhibition (at 35 µM) is 2.7% (inactive).

Consider `CC(=O)Nc1ccc(NC(=O)CN2C(=O)COc3ccc(S(=O)(=O)N4CCCCC4)cc32)cc1`, for which the inhibition (at 35 µM) is 0% (inactive).

Consider `CCN(CCCNC(=O)c1ccc2c(c1)NC(=O)CN2C)c1cccc(C)c1`, for which the inhibition (at 35 µM) is 0.9% (inactive).

In the case of `O=C(O)c1ccc(-n2nc(-c3ccccc3)c3ccccc3c2=O)cc1`, where the note is “at 35 µM”, the inhibition is 8.1% (inactive).

Take `COc1ccc(NC(=O)NN2CCN(C)CC2)c(OC)c1`: the inhibition (at 35 µM) is -2.5% (inactive).

For the compound `O=C(NCc1ccco1)/C(=C/c1ccco1)NC(=O)c1ccccc1`, the inhibition (at 35 µM) was -4% (inactive).

For the compound `Fc1cccc(Cl)c1CSc1ccc(-c2ccco2)nn1`, the inhibition (at 35 µM) is -6.6% (inactive).

Take `c1ccc(C2=Nc3cccc4cccc(c34)N2)cc1`: the inhibition (at 35 µM) was 11.1% (inactive).

With `CN1CCc2nc(SC(C(=O)O)c3ccccc3)c(C#N)c(-c3cccs3)c2C1` (stereo not drawn), the inhibition (at 35 µM) is 68.1% (active).

As to `COC(=O)c1c(NC(=O)c2c(Cl)cnn2C)sc(C)c1C`, the inhibition (at 35 µM) is -5.8% (inactive).

With `CC(C)Cc1nnc(NC(=O)CCc2ccccc2)s1`, for the setting “at 35 µM”, the inhibition is -7.4% (inactive).

In the case of `Fc1ccccc1CNC(=S)Nc1ccc(Cl)cc1`, the inhibition is 59.1% (active) (at 35 µM) and 83% (confirmation repeats, at 20 µM).

Take `CC1=NN(C(N)=S)C(=O)C1N=Nc1cc(Cl)ccc1Cl` (stereo not drawn): the inhibition (at 35 µM) is 11.1% (inactive).

Consider `CSc1ccc(/C=N/N2CCN(Cc3ccccc3Cl)CC2)cc1`, for which, under “at 35 µM”, the inhibition is 3.3% (inactive).

For the compound `Cc1ccc(CCCOC(=O)C[N+]2(C)CCCC2)cc1`, the inhibition (at 35 µM) was 2.4% (inactive).

With `Cc1ccc(CNC(=O)Cc2cn(C)c3ccccc23)cc1`, where the note is “at 35 µM”, the inhibition is 6.1% (inactive).

Consider `C[n+]1ccc(C(=O)NCc2ccccc2)cc1`, for which the inhibition is, setting by setting: (at 35 µM) 64.2% (active); (confirmation repeats, at 20 µM) 92.7%.

For `C=CCNC(=O)CSc1nc2scc(-c3ccco3)c2c(=O)n1CC=C`, for the setting “at 35 µM”, the inhibition is 15.2% (inactive).

For the compound `CNc1nc(-c2ccccc2)cc(-c2ccccc2)n1`, under “at 35 µM”, the inhibition is 4.7% (inactive).

With `O=C1CCCC(O)=C1N=Nc1ccc2ncsc2c1`, the inhibition was -16.7% (active) (at 35 µM) and 53.4% (confirmation repeats, at 20 µM).

As to `CC1CN(C(=S)Nc2ccc(S(N)(=O)=O)cc2)CC(C)O1` (stereo not drawn), the inhibition (at 35 µM) was -12.5% (inactive).
